Publication PMC4336329 (PLoS ONE, 2015)
About 14,000 (4.5%) of roughly 310,000 compounds showed an effect of 50% or more. The effect is printed as a negative number. The sample holds strong results, similar compounds and a random draw of the others, so the mix is not that of the screen.

target: human ether-à-go-go-related gene (hERG) potassium channel (human, UniProt Q12809); assay: primary screen, population patch clamp on CHO cells stably expressing hERG; higher = less effect of the substance
Sequence (Q12809 whole entry, looked up): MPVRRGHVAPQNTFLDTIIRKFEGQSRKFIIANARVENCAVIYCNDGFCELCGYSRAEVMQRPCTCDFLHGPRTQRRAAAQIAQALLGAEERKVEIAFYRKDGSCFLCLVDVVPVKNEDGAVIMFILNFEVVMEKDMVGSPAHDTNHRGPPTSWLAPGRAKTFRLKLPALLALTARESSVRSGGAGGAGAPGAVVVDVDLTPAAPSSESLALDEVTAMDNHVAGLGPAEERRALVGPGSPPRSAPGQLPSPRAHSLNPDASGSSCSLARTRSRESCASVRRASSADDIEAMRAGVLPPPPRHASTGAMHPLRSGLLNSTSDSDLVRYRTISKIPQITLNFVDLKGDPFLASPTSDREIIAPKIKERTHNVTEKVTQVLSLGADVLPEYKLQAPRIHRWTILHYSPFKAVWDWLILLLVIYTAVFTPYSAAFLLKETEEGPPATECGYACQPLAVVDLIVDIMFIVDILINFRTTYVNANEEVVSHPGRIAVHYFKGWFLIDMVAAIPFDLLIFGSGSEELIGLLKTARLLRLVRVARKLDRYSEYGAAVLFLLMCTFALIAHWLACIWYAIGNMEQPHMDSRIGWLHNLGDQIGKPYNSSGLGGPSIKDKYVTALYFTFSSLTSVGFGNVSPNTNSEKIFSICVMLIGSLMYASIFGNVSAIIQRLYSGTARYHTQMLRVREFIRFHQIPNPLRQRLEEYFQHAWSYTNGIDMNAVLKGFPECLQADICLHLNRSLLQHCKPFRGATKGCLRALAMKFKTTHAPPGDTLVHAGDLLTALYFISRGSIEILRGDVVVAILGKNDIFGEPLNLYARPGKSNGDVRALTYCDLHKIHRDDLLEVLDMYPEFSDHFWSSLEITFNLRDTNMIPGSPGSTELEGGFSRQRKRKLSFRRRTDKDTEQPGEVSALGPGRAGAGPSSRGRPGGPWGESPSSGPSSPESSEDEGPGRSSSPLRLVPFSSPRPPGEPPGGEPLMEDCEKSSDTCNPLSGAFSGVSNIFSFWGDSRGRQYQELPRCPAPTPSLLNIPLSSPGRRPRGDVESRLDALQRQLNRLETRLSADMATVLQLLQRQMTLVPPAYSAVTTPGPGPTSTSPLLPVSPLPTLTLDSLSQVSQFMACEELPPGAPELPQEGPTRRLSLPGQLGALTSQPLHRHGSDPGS
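Further: peak tail current of the secondary pulse compared with the same well before compound.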

Compound	hERG current change (%, negative = inhibition) at 10uM [%]
CCCC12CN3CCN(CC(C3)/C1=N\NC(=O)c1ccccc1N)C2	-4.19
COc1ccc(C(=O)N2CCCC(c3nc(-c4ccc(C)o4)no3)C2)cc1OC (stereo not shown)	-8.29
CCOC(=O)C1CCN(C(=O)COc2ccc(Br)cc2Br)CC1	-51.8
Cc1nc2cc(NS(=O)(=O)c3cccc(F)c3)ccc2s1	7.97
O=C(NNC(=O)c1cnccn1)c1ccc(Cl)cc1	10.1
CCN(C(=O)COC(=O)c1ccco1)c1c(N)n(Cc2ccccc2)c(=O)[nH]c1=O	-0.805
O=C(COc1ccccc1)N1CCN(Cc2c[nH]c3ccccc23)CC1	-47.4
CC(C(=O)N1CCN(c2ccc([N+](=O)[O-])cc2)CC1)N1C(=O)C2CC=CCC2C1=O (stereo not shown)	-72.2
Cc1sc2ncnc(N3CCOCC3)c2c1C	-13.7
Cc1ccc(Nc2nc(N)nc(CN3CCCCCC3)n2)cc1	-72.1
COc1ccccc1C(=O)C1CCCN(Cc2cccc(OCCO)c2)C1 (stereo not shown)	-19.6
COc1cc(OC)cc(C(=O)OCC(=O)Nc2ccc(F)cc2F)c1	4.34
NS(=O)(=O)c1ccc(CCNC(=O)CCc2nc3sc4c(c3c(=O)[nH]2)CCCC4)cc1	17.6
CC(=O)c1ccc(N2CCN(C(=O)COc3ccccc3F)CC2)c(F)c1	-39.7
Cc1c(CCC(=O)O)c(=O)oc2cc3occ(-c4ccccc4)c3cc12	-27.8
O=C(c1[nH]nc2c1CCc1ccccc1-2)N1CCN(Cc2ccc3c(c2)OCO3)CC1	-26.9
O=C(Cc1ccc(Cl)cc1)c1c[nH]c(C(=O)NCc2cccnc2)c1	-0.756
COc1ccc2nc(NC(=O)[C@@H]3CCCN3C(=O)c3cccs3)sc2c1	-56.4
Cl.c1ccc2c(c1)nc(N1CCCCC1)c1ccccc12	-2.67
CC1CCN(C2(O)C(=O)Nc3ccc(Br)cc32)CC1 (stereo not shown)	19.4
Cc1ccc(NC(=O)CSc2nc3ccccc3c(=O)n2CCCN2CCCCC2)cc1C	-71.9
CCOC(=O)N1CCN(c2cc(C)c(C(C)=O)cc2F)CC1	2.71
Cc1cn2c(-c3ccncc3)nnc2s1	7.96

Compound	hERG current change (%, negative = inhibition) at 10uM [%]
CCCOc1ccc(Cn2c(O)cc(=O)[nH]c2=O)cc1	14.1
CCn1c(SCC(=O)N2CCN(c3cccc(Cl)c3)CC2)nc2ccccc2c1=O	-39.1
CC1CC(C)CN(CCCNC(=O)CN2C(=O)CSc3ccc(S(=O)(=O)N4CCOCC4)cc32)C1 (stereo not shown)	15.8
Cc1cc2oc(C(=O)Nc3c(C)n(C)n(-c4ccccc4)c3=O)c(C)c2cc1Cl	-72.2
CCOC(=O)N1CCC(NC(=O)C2CCCN(Cc3nc(-c4cccc(Cl)c4)oc3C)C2)CC1 (stereo not shown)	-72.2
Cc1csc2nc(COC(=O)c3cccc(N(C)C)c3)cc(=O)n12	-32.5
CN(C)NC(=S)Nc1ccc(S(=O)(=O)N2CCCCC2)cc1	-5.26
C=CCn1c(COc2ccc(OC)cc2)nc2ccccc21	-79.8
COc1ccc(Cl)cc1NC(=O)CNC(c1ccccc1)c1ccccc1	12.6
O=C(CN1CCOCC1)N1CCN(c2ccc([N+](=O)[O-])cc2)CC1	-71.6
CCOc1ccccc1NC(=O)c1ccc(Cl)c(NC(=O)CC(c2ccccc2)c2ccccc2)c1	2.16
CCc1ccc(CNCc2ccc(OCC(O)CN(C)Cc3ccccc3)cc2)nc1 (stereo not shown)	-17.4
COc1cc(C(=S)N2CCOCC2)ccc1OC(=O)c1cc([N+](=O)[O-])cc([N+](=O)[O-])c1	0.943
O=C(CC1C(=O)NCCN1C(=O)c1ccc([N+](=O)[O-])cc1)Nc1ccc(F)cc1 (stereo not shown)	-21.8
O=C1NC(=O)C2(Cc3cc([N+](=O)[O-])ccc3N3CCN(C(=O)c4ccccc4)CC32)C(=O)N1 (stereo not shown)	23
COc1ccc(OC)c(NC(=O)Cc2coc3cc(C)cc(C)c23)c1	1.9
Cc1ccccc1Oc1cc(-n2ncc(Cl)c(Cl)c2=O)ncn1	6.67
Cc1ccc2cc3cc(C(=O)NCCCN4CCCC4=O)oc3nc2c1	2.4
CCc1ccccc1N(C(C)=O)c1nc(CCl)cs1	6.77
CCSc1nn2c(=O)c3ccccc3nc2s1	-13.2
COc1ccc(C2NC(=O)NC(C)=C2C(=O)OCC2CCCCC2)cc1OC (stereo not shown)	-2.11
CCOc1cc(CN2CCc3c([nH]c4ccccc34)C2)ccc1OC	-19
COc1ccc(C2(C)NC(=O)N(CC(=O)Nc3ccc(C)cc3Br)C2=O)cc1OC (stereo not shown)	1.02

Compound	hERG current change (%, negative = inhibition) at 10uM [%]
Cc1ccc(S(=O)(=O)N2CCN(C(=O)COC(=O)CSc3cc(C)ccc3C)CC2)c(C)c1	-6.13
O=c1[nH]c2cc3c(cc2cc1CN(Cc1cccnc1)Cc1nnnn1Cc1ccco1)OCCO3	-4.69
Nc1nc2ccccc2n1/N=C/c1ccc([N+](=O)[O-])s1	-1.38
c1ccc(-c2nc(N3CCCCCC3)c3ccccc3n2)nc1	-77.5
CC(C)CC(=O)N1CCN(Cc2ccccc2[N+](=O)[O-])CC1.O=C(O)C(=O)O	-7.35
CN1CCc2c(sc(NC(=O)C3CCCCC3)c2C(N)=O)C1.Cl	2.22
Cc1ccc(NC(=O)CCCCCN2C(=O)[C@@H]3Cc4ccccc4CN3C2=O)c(C)c1	2.68
COc1ccc(C(=O)N(C)C2CCCN(Cc3ccccc3F)C2)cc1OC (stereo not shown)	11.1
COc1ccc(C(=O)Nc2ccccc2C(=O)NCC2CCCO2)cc1 (stereo not shown)	4.28
CNC(=O)c1sc(-c2cccnc2)nc1C	-34.7
COc1ccc(N2CCN(c3ncnc4scc(-c5ccc(F)cc5)c34)CC2)cc1	-0.492
CCCN(CCC)C(=O)/C=C/c1cccc([N+](=O)[O-])c1	-34.5
CCn1c(=O)c2c(cnn2C)c2ccccc21	2.58
CCc1ccc(NC(=O)[C@H](NC(=O)[C@@H]2Cc3ccccc3CN2)c2ccccc2)cc1	-55
O=C(CCc1nnc2ccc(N3CCCC3)nn12)Nc1cc(F)ccc1F	-50.4
C=CCn1c(SCC(=O)NCc2ccco2)nnc1-c1ccc2ccccc2n1	-28.2
Cc1ccc2c(c1)nnn2C1CCN(CC(=O)c2ccc(Cl)cc2)CC1	-45.9
O=C(Nc1c(C(=O)N2CCC(N3CCCCC3)CC2)oc2ccccc12)c1ccc(F)cc1	-65.8
O=c1c(C(c2ccc(Cl)cc2)c2c(O)nc3n(c2=O)CCCS3)c(O)nc2n1CCCS2	21.3
CC(=O)N1CCC(c2c[nH]c3ccccc23)CC1	5.87
O=C(NCCc1ccccc1)c1ccc(CS(=O)Cc2ccc(Cl)cc2)o1 (stereo not shown)	-58.8
